TDP1 inh – blocks human tyrosyl-DNA phosphodiesterase 1; recombinant TDP1, AlphaScreen DNA substrate cleavage; Potency, µM (highest dose often 130 µM), for inactives: at the highest dose activity change, negative = inhibition, usual class: inhibitors; hit rate 0.28% among 350,000; AID 485290; further: nearly all actives have a fitted effect of over 40% in size
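Recombinant E. coli-expressed Tdp1 (1 nM) preincubated with compound 15 min at RT, then 5'-biotin/3'-phosphotyrosine-FITC DNA substrate (15 nM) added for 5 min. AlphaScreen beads (10 ug/ml) added, 10 min RT; tyrosine-FITC cleavage read as signal loss.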
LMNA splice mod – modulators of lamin A splicing; AID 1487; Potency, µM (series often up to 46.1 µM), inactives show at the highest dose ratio change, negative = inhibition, actives largely listed as inhibitors; hit rate 0.01% among 200,000; HeLa LMNA splicing GFP/RFP minigene ratio, 48 h; active means well fitted inhibition curve with a large enough effect in the signal ratio, with a control signal flat, not every such curve was filed as active; inconclusive means small, poorly fitted or top-dose-only effect, or effect the other way, or a change in a side signal; the % refers to the signal ratio
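Read-out is the ratio of GFP to DsRed2 object intensity, acquired by 488 nm laser-scanning cytometry on HeLa lamin A-EGFP minigene reporter cells. Compound incubation 48 hrs at 37 °C in Opti-MEM with 2% FBS; DMSO 0.5% final.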
BLM inh – inhibitors of human Bloom syndrome helicase BLM; AID 2528; hit rate 0.2% among 350,000; Potency, µM (top dose mostly 56.1 µM), for inactives: at the top dose activity change, negative = inhibition, usual class: inhibitors; recombinant BLM DNA unwinding, fluorescence dequenching;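 further: plate controls were vehicle for no effect and no enzyme for full effect; nearly all actives have a fitted effect of over 35% in size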
KAT2A inh – inhibitors of human GCN5L2 histone acetyltransferase; Q92830; AID 504327; GCN5L2 HAT assay, ThioGlo1 CoA-SH fluorescence; hit rate 0.21% among 390,000; Potency, µM (titrated, usually from 58.9 µM), for the others: top-dose activity change, negative = inhibition, usual class: inhibitors
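Preincubate 20nM GCN5L2 with compound 15 min, RT → add 50uM ThioGlo1 + 75uM H3(1-25) + 70uM acetyl-CoA → read fluorescence 0 and 20 min. Primary qHTS; fluorescent artifacts likely.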
APE1 inh – APE1 (human) endonuclease inhibition. P27695. Potency, µM (doses to about 65.8 µM), for inactives: top-dose activity change, negative = inhibition, hits mostly inhibitors. AID 2517. recombinant APE1, TAMRA/BHQ-2 abasic DNA cleavage fluorescence. hit rate 0.35% among 350,000;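 further: plate controls were vehicle for no effect and reference inhibitor for full effect; nearly all actives have a fitted effect of over 55% in size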
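Compound pre-exposure to 0.75 nM APE1, 15 min at ambient temperature. Reaction initiated with 50 nM TAMRA/BHQ-2 THF substrate, read immediately in kinetic mode, 525 nm excitation, 598 nm emission.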
RECQ1 inh-1 – inhibitors of human RECQ1 DNA helicase; Potency, µM (series often up to 57.3 µM), for the others: top-dose activity, negative = inhibition, hits mostly inhibitors; RECQ1 DNA unwinding, red fluorescence kinetic read; P46063; hit rate 0.54% among 240,000;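 further: plate controls were vehicle for no effect and no enzyme for full effect; nearly all actives have a fitted effect of over 30% in size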
Target sequence (P46063 whole entry, looked up): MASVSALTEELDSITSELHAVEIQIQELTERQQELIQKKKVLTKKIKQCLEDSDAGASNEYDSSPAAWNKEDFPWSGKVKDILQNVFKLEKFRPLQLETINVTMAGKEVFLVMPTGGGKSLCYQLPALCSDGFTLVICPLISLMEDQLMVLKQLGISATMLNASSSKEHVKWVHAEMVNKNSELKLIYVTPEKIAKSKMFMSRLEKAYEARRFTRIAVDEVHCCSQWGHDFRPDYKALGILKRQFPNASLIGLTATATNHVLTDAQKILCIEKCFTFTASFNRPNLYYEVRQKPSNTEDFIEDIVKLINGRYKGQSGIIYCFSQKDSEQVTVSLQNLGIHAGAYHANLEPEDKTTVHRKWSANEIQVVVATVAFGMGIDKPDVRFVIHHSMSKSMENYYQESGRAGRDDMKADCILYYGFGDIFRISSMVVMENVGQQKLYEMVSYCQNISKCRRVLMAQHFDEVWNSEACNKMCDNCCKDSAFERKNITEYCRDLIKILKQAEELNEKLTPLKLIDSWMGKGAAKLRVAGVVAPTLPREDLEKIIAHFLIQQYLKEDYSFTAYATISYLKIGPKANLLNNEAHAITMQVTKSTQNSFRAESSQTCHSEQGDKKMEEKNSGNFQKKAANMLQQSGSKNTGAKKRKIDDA
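RECQ1T1 50 nM; forked duplex (20 bp + 30-nt ss tails) 200 nM, ATP 2 mM final; pH 8.0, 2 mM MgCl2, 2.5 ug/ml poly(dI-dC); 15 min compound preincubation; discontinuous kinetic read over 2 h at RT.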
RECQ1 inh conf – confirmation of human RECQ1 helicase inhibitors; shares compounds with RECQ1 inh-1; RECQ1 helicase DNA unwinding, fluorescence; Potency, µM (highest dose often 229 µM), without a hit: at the top dose activity change, negative = inhibition, hits mostly inhibitors; hit rate 28% among 610; AID 2708; further: nearly all actives have a fitted effect of over 45% in size
RECQ1 ADP FP – displaces ADP in a fluorescence polarization counter-screen for RECQ1 hits. ADP fluorescence polarization displacement counterscreen. shares compounds with RECQ1 inh-1. AID 2711. hit rate 27% among 530. Potency, µM (titrated, usually from 228 µM), for inactives: top-dose activity change, negative = inhibition, hits mostly inhibitors; further: nearly all actives have a fitted effect of over 45% in size
RECQ1 inh-2 – confirmation of human RECQ1 helicase inhibitors. recombinant RECQ1 DNA unwinding, red fluorescence. Potency, µM (series often up to 119 µM), for the others: at the top dose activity, negative = inhibition, usual class: inhibitors. hit rate 15% among 1,100. shares compounds with RECQ1 inh-1. AID 504841; further: nearly all actives have a fitted effect of over 50% in size
Numbers without * were called inactive; i = inactive; ? = inconclusive; . = no result shown; [ ] = another dose, or the depositor's remark. Hits are enriched below; roughly 0.9% of the tested compounds scored in any of these assays. Unless noted, the call rests on the fitted dose curve; in most records, active means well fitted curve in the direction sought with a large enough effect; inconclusive means small, poorly fitted or top-dose-only effect, or another doubt; inactive means no such curve, though single readings can be large; an effect the other way counts as inactive or inconclusive. Unless noted, on the % scale 0 is the no-effect control and ±100 the full control effect; potency means the concentration at half of the fitted maximal effect.

SMILES	TDP1 inh	LMNA splice mod	BLM inh	KAT2A inh	APE1 inh	RECQ1 inh-1	RECQ1 inh-2	others
CSCC[C@H](NC(=O)[C@@H](NC(=O)[C@H](CCC(=O)O)NC(=O)[C@H](CCSC)NC(=O)[C@H](CC(N)=O)NC(=O)[C@H](CCC(=O)O)NC(=O)[C@H](CC(N)=O)NC(=O)[C@H](CO)NC(=O)[C@H](C)N)[C@@H](C)O)C(=O)O	11.5%	.	-6.5%	-9.8%	-2.2%	-19.2%	.
Cc1cc2c(NC(=O)Nc3ccccc3)cccc2nn1	-7.5%	.	5.6%	-7.8%	?	?	-0.2%
CCOc1ccc(S(=O)(=O)Nc2nc3ccccc3nc2-n2ccc(=NC(=O)c3ccccc3C)cc2)cc1	3.6%	.	-15.6%	-10.1%	-4.2%	?	-1.7%
CN(C)c1ccc(/C=C2\SC(=S)N(Nc3ncc(C(F)(F)F)cc3Cl)C2=O)cc1	3.1%	?	-11.3%	36.6%	-1.5%	10µM*	.	RECQ1 inh conf=7.94µM*;RECQ1 ADP FP=14.0%[91.9 µM]
O=C(O)C/C(=C\c1ccc(N2CCOCC2)c([N+](=O)[O-])c1)c1nc2ccccc2s1	2.7%	.	-13.7%	-16.1%	-2.0%	-19.7%	.	RECQ1 inh conf=112µM*;RECQ1 ADP FP=?
CCOC(=O)C1CN(S(=O)(=O)c2cccc(C(F)(F)F)c2)c2cc(CC(=O)OC)ccc2O1 (configuration not stated)	-2.0%	4.7%	-10.7%	4.2%	4.7%	39.8µM*	-10.1%
COc1ccc2[nH]cc(CCO)c2c1	14.6%	.	.	-6.2%	-8.4%	22.8%	.
CC(C)Oc1ccc(C(=O)Nc2nc3ccccc3[nH]2)cc1	1.4%	.	-3.4%	-4.6%	22.0%	.	.
Cc1cc(C(=O)CSc2nnc(-c3ccccc3)n2-c2ccccc2)c(C)n1-c1ncn[nH]1	-11.1%	14.7%	-11.0%	-2.7%	1.1%	35.5µM*	?
CCOc1ccc(C(=O)Nc2cccc(-c3cc4ccccc4oc3=O)c2)cc1[N+](=O)[O-]	2.0%	-3.9%	-10.1%	-0.8%	-10.7%	25.1µM*	?
Cn1ccnc1SCc1cccc([N+](=O)[O-])c1	-0.4%	.	-0.3%	-3.0%	23.8%[12.4 µM]	.	.
Nc1c(C(=O)Nc2ccccc2F)sc2nc(-c3cccnc3)ccc12	-1.9%	.	-6.2%	-5.6%	12.5%	31.6µM*	-14.5%
CCc1ccc2[nH]c(=O)c(CN(Cc3ccccc3OC)Cc3nnnn3Cc3ccco3)cc2c1	5.7%	?	-8.2%	-5.8%	?	?	-19.4%
Cc1cccc(Cn2c(=O)n3nc(-c4ccccc4)nc3c3ccccc32)c1	4.5%	.	-8.0%	-12.8%	.	.	.
O=C(O)CC(CC(=O)Nc1ccccc1C(=O)O)c1ccccc1 (configuration not stated)	.	.	-1.8%	?	-2.1%	-3.4%	.	RECQ1 inh conf=25.3%;RECQ1 ADP FP=0.4%
Cc1cc(=O)oc2ccc(OCC(=O)NCc3ccco3)cc12	2.5%	13.3%	-0.7%	-1.4%	16.9%	-3.2%	.
COc1ccc(NC(=O)CCc2nnc3n(CC(C)C)c(=O)c4ccccc4n23)cc1	2.0%	.	-5.8%	3.2%	.	.	.
CCn1c(SCC(=O)Nc2nc(-c3ccccc3)cs2)nnc1-c1ccccc1	3.8%	?	-1.9%	-8.1%	-7.2%	-2.7%	.	RECQ1 inh conf=?;RECQ1 ADP FP=16.8%
O=C(c1cc(Br)ccc1O)N(Cc1ccco1)Cc1cccs1	5.4%	.	.	.	.	.	.
O=C1CC2(CCCC2)CC(=O)N1CCCCNCC1COc2ccccc2O1 (configuration not stated)	4.9%	.	.	1.9%	-4.4%	i	.
COc1ccc2c(c1)Oc1ncn(CCN3CCOCC3)c(=N)c1C2c1ccc(OC)c(OC)c1 (configuration not stated)	1.9%	.	.	.	.	.	.
Oc1ccccc1C1C=C(c2ccc3c(c2)OCO3)NC(c2cccc(Cl)c2)N1 (configuration not stated)	2.1%	.	.	.	.	.	.
COc1ccc(CCN2CC(C(=O)NC3CCCCC3)CC2=O)cc1OC (configuration not stated)	.	.	-19.8%	-8.0%	?	39.8µM*	?
N#C/C(=C\c1ccc(O)c(O)c1)S(=O)(=O)c1ccccc1	10.0%	-3.0%	-8.3%	?	-6.3%	-13.9%	.
O=P1(O)Oc2c(c(-c3ccccc3)cc3ccccc23)-c2c(-c3ccccc3)cc3ccccc3c2O1	0.0%	.	-4.9%	.	-0.3%	?	?
SMILES	TDP1 inh	LMNA splice mod	BLM inh	KAT2A inh	APE1 inh	RECQ1 inh-1	RECQ1 inh-2	others
CC(C)(C)n1ncc2c(=O)n(Cc3c(F)ccc(F)c3Cl)cnc21	.	.	.	.	-2.6%	.	.
C=CCn1c(=O)/c(=C/c2ccc(C)o2)s/c1=C(/C#N)C(=O)c1ccccc1	6.1%	-2.5%	-15.6%	-23.1%	-2.9%	31.6µM*	?
COCCCNc1nc(N)c([N+](=O)[O-])c(Nc2cc(OC)ccc2OC)n1	8.4%	.	-11.9%	-8.8%	0.6%	i	.
COc1ccc(CCNC[C@H](O)c2ccc(O)cc2)cc1OC	.	.	.	.	-6.9%	.	.
O=C(O)CC/C(=C\c1ccc(N2CCOCC2)c([N+](=O)[O-])c1)c1nc2ccccc2s1	2.6%	-29.7%[46 µM]	-3.2%	-16.1%	14.2%	i	.	RECQ1 inh conf=?;RECQ1 ADP FP=?
COc1ccc(/C=C2/SC(=O)N(CCC(=O)Nc3ccc(C)cc3)C2=O)cc1OC	4.4%	-5.8%	2.7%	1.6%	2.1%	i	.
c1coc(-c2nn3c(-c4ccco4)nnc3s2)c1	.	-0.8%	-12.1%	-6.6%	?	?	?
